The values that follow come from PubChem BioAssay.

The subject of assay [1] is Aerobactin synthetase IucA (Klebsiella pneumoniae). The experiment in a line: inhibition of K. pneumoniae IucA enzyme – biochemical, Tocris library, absorbance (AID 1345561).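 Note: 100% = enzyme without compound and 0% = no enzyme.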 The settings on record: purified IucA enzyme assay, absorbance (OD) read-out; stronger effect = lower value;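 tested at 8 µM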.
Assay [2] in a line: viability loss in pontine glioma line – cell-based, SU-DIPG-XIII, MIPE4.0, CellTiter-Glo, qHTS, dose response (AID 1347061; cut-off not given, nearly all actives have AC50 up to about 37 µM;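 note: cells exposed to compound for 48 hours before readout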). The settings on record: CellTiter-Glo ATP luminescence. (In ATP-based viability assays light output follows the ATP content of the culture.)
Assay [3] can be described thus: viability loss in pontine glioma line – cell-based, JHH-DIPG-1, MIPE4.0, CellTiter-Glo, qHTS, dose response (AID 1347062; cut-off not given, nearly all actives have AC50 up to about 27 µM). The settings on record: JHH-DIPG-1 viability, CellTiter-Glo ATP luminescence.
Assay [4] in a line: viability loss with induced miR-34 in A549 – imaging, A549 dox-inducible miR-34, nuclei and caspase counts, primary screen (AID 1347080;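 active = compounds whose cell count with miR-34 switched on is under 0.7 times the count with it off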). The settings on record: A549 miR-34 inducible, Hoechst nuclei count, 48 h.
The nature of assay [5]: compounds altering HSF1 focus formation in cells – imaging, Selleck Cancer Library (AID 1347162; in the data active = plate-normalised HSF1 focus index below about 0.46). The settings on record: human cells, HSF1 nuclear foci imaging, at 10 µM; SSMD: measured here: HSF1 foci SSMD mean; cell count: measured here: cell number; plate-normalised HSF1 focus index: stronger effect = lower value.
The nature of assay [6]: galactose survival enhancers in mitochondrial complex I cybrids – cell-based, galactose medium, ATP luminescence, primary screen (AID 1645843;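 active = z-score of at least 1.8 in each of two replicates, scored against plate mean and spread of sample wells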;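 note: positive z means more ATP and so rescue of galactose-driven cybrid death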). The settings on record: complex I mutant cybrid cells, 72 h, stronger effect = higher value.
A short description of assay [7]: compounds altering circadian rhythm period length – cell-based, LOPAC library, luminescence reporter (AID 2774).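 Note: values are relative to mean of DMSO wells on each plate.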 The settings on record: circadian reporter cells, at 7 µM, actives lie on both sides.
For assay [8], the system named is Hepatitis C virus NS3 helicase. The experiment in a line: blockers of NS3h binding to ssDNA – biochemical, fluorescence polarization, LOPAC1280 library, primary screen (AID 687035; in the data active = inhibition above about 37%). The settings on record: Purified HCV NS3 helicase, Cy5-dT15 ssDNA binding fluorescence polarization; stronger effect = higher value; concentration not given here. (In fluorescence polarisation assays a small probe gives low polarisation when free and higher when bound to something large.)

Assay [9] can be described thus: compounds altering Cy5-DNA-NS3h complex signal – biochemical, LOPAC1280, artefact control for HCV NS3 helicase inhibitor project (AID 687037). The settings on record: Cy5-DNA-NS3h complex fluorescence interference counterscreen. Background: Counterscreens check selectivity or assay interference.
Assay [10] is described as follows: viability loss in pontine glioma line – cell-based, SU-DIPG-XIII, MIPE5.0, CellTiter-Glo, qHTS, dose response (AID 1347064; cut-off not given, nearly all actives have AC50 up to about 23 µM;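 note: cells exposed to compound for 48 hours before the viability read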). The settings on record: CellTiter-Glo ATP luminescence.
Assay [11] in a line: JHH-DIPG-1 glioma cell viability, MIPE5.0 library, CellTiter-Glo luminescence, qHTS (AID 1347067; cut-off not given, nearly all actives have AC50 up to about 26 µM;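 note: cells exposed to compound for 48 hours before readout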). The settings on record: JHH-DIPG-1 glioma viability, CellTiter-Glo ATP luminescence.
Assay [12] in a line: growth inhibition of DIPG cells – cell-based, MIPE5.0 library, qHTS (AID 1347068; cut-off not given, nearly all actives have IC50 up to about 30 µM;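 for IC50: cells exposed to compound for 48 hours before viability readout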). The settings on record: SU-DIPG-XXV viability.
A short description of assay [13]: chitosan synthesis blockers in C. neoformans – flow cytometry, Cibacron Brilliant Red staining (AID 1347148).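 Note: compound exposure lasted three days at 37 degrees C.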 The settings on record: Cryptococcus neoformans chitosan, stronger effect = lower value; at 10 µM unless noted.
A short description of assay [14]: blockers of cellular phospholipid synthesis – cell-based, LOPAC library, screen 4, primary screen (AID 1347384). The settings on record: animal cells, phospholipid biosynthesis inhibition screen; at 10 µM.
A short description of assay [15]: P. berghei load reduction in hepatocytes – cell-based, HepG2, luciferase luminescence, HepG2 viability, primary screen (AID 624349; in the data active = parasite load remaining mostly below about 12%, no sharp cut-off; inactive = mostly above about 10%;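 note: 100% = mean of DMSO negative control wells on the same plate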). The settings on record: P. berghei liver stage in HepG2, luciferase luminescence, concentration not given here; parasite load remaining: stronger effect = lower value; viability: measured here: HepG2 viability without parasites.
A short description of assay [16]: viability loss in pontine glioma line – cell-based, SU-DIPG-IV, MIPE4.0, CellTiter-Glo, qHTS, dose response (AID 1347063; cut-off not given, nearly all actives have AC50 up to about 30 µM;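 note: compound exposure lasted 48 hours before the viability readout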). The settings on record: CellTiter-Glo ATP luminescence.
The nature of assay [17]: growth inhibition of DIPG cells – cell-based, MIPE4.0 library, CellTiter-Glo luminescence, qHTS (AID 1347066; cut-off not given, nearly all actives have AC50 up to about 30 µM;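 note: cells exposed to compound for 48 hours before readout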). The settings on record: SU-DIPG-VI viability, CellTiter-Glo ATP luminescence.
Assay [18] in a line: MELAS cybrid and Rieske KO viability enhancers – cell-based, MELAS cybrids, Rieske KO mouse fibroblasts, CellTiter-Glo, primary screen (AID 1508586;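 active = mean z-score across replicates of 1.96 or higher in either the MELAS or the Rieske mutant cell line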;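 note: z relative to plate mean and SD of compound and empty wells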). The settings on record: low glucose.
The mark [19] stands for this setting: stronger effect = lower value, cell number ratio, induced over uninduced.
Where [20] appears, read: measured here: relative caspase fold change +Dox/-Dox.
The mark [21] stands for this setting: measured here: total cells with miR-34 induction, stronger effect = lower value.
[22] abbreviates: measured here: total cells without miR-34 induction.

“And” between values parts separate entries of the source, which are not always exact repeats. Equal entries are not always repeated. Inconclusive results are not listed. The source made the active and inactive calls. Unless noted, the rule behind the calls is not given here.

One may read the remaining activity as the signal under treatment as a percentage of the control signal. As for `COc1ccc(-c2oc3cc(OC)ccc3c2C(=O)c2ccc(C#N)cc2)cc1`, the remaining activity in assay [1] is 104% (inactive). Moreover, the call in assay [2] and in [3] was inactive. For the same compound, the fold change in [4] (setting [19]) is 0.933 (inactive); in assay [4] (setting [20]) it was 1.26. The cell count was found to be 7250 in [4] (setting [21]), 7780 in assay [4] (setting [22]) and 6920 in [5]. In assay [5], this compound registered an SSMD of 3.38. The plate-normalised HSF1 focus index in assay [5] was 1.2 (inactive). Besides, the z-score in [6] is 0.755 (inactive).
The inhibition is the relative decrease from the control value, in per cent. As usually defined, the AC50 is the concentration at which the activity in the assay is half-maximal. For the compound `Oc1cc(O)cc(/C=C/c2ccc(O)c(O)c2)c1`, the period change in assay [7] was -0.07 h (inactive). In addition, in assay [8], the inhibition was -6% (inactive). Further, the fluorescence ratio (interference) in [9] was 0.9 (inactive). The remaining activity in [1] is 112% (inactive). Besides, the compound was classed as inactive in assay [2], in assay [12] and in assay [14]. Moreover, the AC50 in [10] is 20.9 µM (active); in assay [11], 16.6 µM (active). In addition, the fold change in assay [4] (setting [19]) is 1.12 (inactive) and 0.813 (inactive) and 0.863 (inactive); in assay [4] (setting [20]), 0.772 and 1.12 and 0.797. Moreover, the cell count was 9320 and 2290 and 7210 in assay [4] (setting [21]); 8350 and 2810 in [4] (setting [22]). Moreover, the fold fluorescence in [13] was 4.54 [at 204.7 µM] (inactive). In addition, the z-score in [6] was -1.24 (inactive) and -0.7 (inactive).
One may read the viability as the share of living cells, or the viability signal relative to a control. In the case of `Oc1ccc(-c2nc(-c3ccc(F)cc3)c(-c3ccncc3)[nH]2)cc1`, the period change in [7] is 1.07 h (active). For the same compound, the parasite load remaining in assay [15] was 28.5% (inactive). In [15], this compound registered a viability of 95.1%. Further, in assay [8], the inhibition was -3% (inactive). Besides, the fluorescence ratio (interference) in assay [9] was 0.9 (inactive). In assay [1], the remaining activity was 114% (inactive). Moreover, the half-maximal activity concentration (AC50) in assay [2] is 5.9 µM (active); in assay [16], 23.5 µM (active). Further, the result in assay [3], in assay [17], in assay [12] and in assay [14] was inactive. The fold fluorescence in assay [13] is 8.11 [at 150.9 µM] (inactive). Besides, the z-score in [18] (MELAS cybrid survival, CellTiter-Glo 48 h, stronger effect = higher value) is -0.659 (inactive); in [18] (Rieske KO mouse fibroblast survival, CellTiter-Glo 72 h) it was 0.329; in assay [6] it was 1.04 (inactive) and 0.455 (inactive).
As usually defined, the IC50 is the concentration that inhibits the measured activity by half. For the compound `CCCC[C@@H](C=O)NC(=O)[C@H](CC(C)C)NC(=O)OCc1ccccc1`, the remaining activity in assay [1] is 86.3% (inactive). In addition, the result in assay [11] was inactive. Moreover, in assay [12], the IC50 is 16.6 µM (active). Further, the fold change in [4] (setting [19]) is 0.927 (inactive) and 0.862 (inactive); in assay [4] (setting [20]), 1.01 and 0.983. The cell count in assay [4] (setting [21]) is 6040 and 7590; in [4] (setting [22]) it was 6520 and 8800. In assay [13], the fold fluorescence was 5.15 [at 137.9 µM] (inactive). Further, the z-score in [6] is 2.31 (inactive).
As to `Nc1nccc(-c2ccc3noc(-c4ccc(Cl)cc4)c3c2)n1`, the parasite load remaining in [15] was 22.2% (inactive). Further, the viability in assay [15] was determined as 88.2%. For the same compound, in assay [1], the remaining activity is 127% (inactive). Besides, the compound was classed as inactive in assay [3] and in [17]. In addition, the fold change in [4] (setting [19]) was 0.777 (inactive); in [4] (setting [20]), 2.19. Also, the cell count in [4] (setting [21]) came to 3770; in [4] (setting [22]), 4860; in assay [5] it was 7060. Also, the SSMD in [5] stood at 3.12. In assay [5], the plate-normalised HSF1 focus index is 1.19 (inactive). For the same compound, the z-score in assay [6] was -0.05 (inactive).
As for `CC(C)C[C@@H](C(=O)N[C@H](C(=O)OC1CCCC1)c1ccccc1)[C@H](O)C(=O)NO`, the remaining activity in assay [1] was 125% (inactive). Moreover, the AC50 was 16.6 µM (active) in assay [16] and 23.5 µM (active) in assay [17]. Besides, the compound was called inactive in assay [11]. Also, the fold change in assay [4] (setting [19]) was 1 (inactive); in [4] (setting [20]) it was 1.24. Also, the cell count in assay [4] (setting [21]) was found to be 7280; in assay [4] (setting [22]), 7280; in [5], 6800. In assay [5], the SSMD was 3.49. Besides, the plate-normalised HSF1 focus index in assay [5] was 1.19 (inactive). In addition, the z-score in assay [6] is 0.875 (inactive).
